hgDAF12 agonist: agonists of H. glycines DAF-12 nuclear receptor; activation, % at 6.8 µM; 370,000 compounds, 1.8% hits; HEK293 GAL4-hgDAF12 UAS-luciferase reporter, agonist luminescence; normalized to butyrate control;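 active = activation above a cutoff set at the mean of all screened compounds plus 3 SD, cut at about 10% in these data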
hcDAF-12 act: activators of H. contortus DAF-12 nuclear receptor. AID 652067. HEK293 hcDAF-12 lit1-tk-luc reporter, luminescence; 0% DMSO, 100% Δ7-dafachronic acid. activation, % at 6.8 µM. 370,000 compounds, 1.4% hits;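 active = activation above the mean of all tested compounds plus 3 SD, cut at about 5.5% in these data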
NR1D1 modulator: modulates human Rev-erb alpha binding to DNA | P20393 | Rev-erbα–FITC-DNA binding, fluorescence polarization, 90 min | activity, % at 10 µM | 370,000 compounds, 0.79% hits;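 active = activity above about 14%, limit read from the data; passing the limit was not always enough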
DAX1 inh-1: inhibits human nuclear receptor DAX1; P51843; HEK293 Gal4-DAX1 luciferase reporter, luminescence; inhibition, % at 6.75 µM; 340,000 compounds, 0.99% hits; AID 504766;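 active = inhibition above the mean over all tested compounds plus 3 SD, cut at about 4.2% in these data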;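 note: inhibition shows as a rise in luminescence from relieved DAX1 repression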
Target sequence (P51843 207-470 limits assumed): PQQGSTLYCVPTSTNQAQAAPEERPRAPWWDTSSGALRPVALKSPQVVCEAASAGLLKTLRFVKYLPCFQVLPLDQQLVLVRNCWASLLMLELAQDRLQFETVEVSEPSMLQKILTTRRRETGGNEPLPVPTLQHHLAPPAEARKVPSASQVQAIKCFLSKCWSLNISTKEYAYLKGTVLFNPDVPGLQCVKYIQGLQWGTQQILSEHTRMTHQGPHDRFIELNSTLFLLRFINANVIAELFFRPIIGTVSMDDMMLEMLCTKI
DAX1 inh-2: inhibitors of DAX1 repression of SF-1 activated StAR promoter; HEK293T StAR-luciferase reporter, SF-1/DAX-1 repression relief; inhibition, % at 6.8 µM; 370,000 compounds, 1.1% hits; AID 652010;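 active = inhibition above the mean over all tested compounds plus 3 SD, cut at about 3.6% in these data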;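 note: higher inhibition means more luminescence from relief of DAX-1 repression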
ssDAF12 agonist: activates DAF-12 receptor from parasite S. stercoralis; HEK293 ssDAF-12/GRIP1 lit1-tk-luc reporter, luminescence; % of 3 µM dafachronic acid response; activation, % at 6.8 µM; 370,000 compounds, 1% hits; AID 652126;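 active = activation above the mean over all tested compounds plus 3 SD, cut at about 0.9% in these data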
A number is an active result; . = inactive; / = no result shown. A selection: hits, their analogues and other compounds. The true share with any hit is near 4.8%.

SMILES | hgDAF12 agonist | hcDAF-12 act | NR1D1 modulator | DAX1 inh-1 | DAX1 inh-2 | ssDAF12 agonist
O=C(Nc1nccs1)c1sc2cc(Cl)ccc2c1Cl | . | . | . | . | . | 1.4
O=C(O)CCSc1nc(C(F)(F)F)cc(=O)n1-c1ccccc1 | . | . | . | 5.7 | . | .
O=C(N/N=C/c1ccc(OC(F)F)cc1)C1=COCCO1 | 11.1 | . | . | 4.9 | 4.1 | .
O=C(Nc1ccc2c(c1)OCO2)O[C@@H]1CC[C@@]23CCCN2C(=O)CCC[C@H]3C1 | . | . | . | / | / | .
CCN(Cc1cc(=O)[nH]c2ccccc12)C(=O)c1ccc(C)cc1 | . | . | . | . | . | 1.8
O=C(Nc1cccnc1)c1cc(-c2cc(Cl)ccc2O)n[nH]1 | . | . | . | . | . | .
CC(C)(C)c1ccc(S(=O)(=O)N2CCCC(C(=O)N3CCN(Cc4ccccc4)CC3)C2)cc1 (stereo not given) | . | . | . | / | . | .
CCOC(=O)C1CSCCS(=O)(=O)N1Cc1ccc(F)cc1 (stereo not given) | . | . | . | / | . | .
Cc1ccsc1S(=O)(=O)n1c(CN2CCOCC2)nc2ccccc21 | . | . | . | / | . | .
NC(=S)c1ccc(OCCCc2ccccc2)cc1 | 12 | . | . | . | . | .
O=c1[nH][nH]c2cc(=O)n(-c3cccc(C(F)(F)F)c3)nc12 | . | . | . | . | . | 5.2
O=C(Nc1cccn2ncnc12)c1ccc(Cl)cc1 | . | . | . | . | . | .
Cc1cccc(NC(=O)CN2C(=O)N/C(=C/c3cc(C)n(-c4cccnc4)c3C)C2=O)c1 | . | . | . | 6.6 | . | .
CCC(=O)Nc1ccc2c(c1)C(=O)N(C)C2=O | . | . | . | . | . | .
COc1ccc(Nc2nc(-c3ccccc3)nc3ccccc23)c(OC)c1 | . | . | . | . | . | .
Cc1n[nH]c(C)c1CCC(=O)N/N=C/c1c[nH]c2ccccc12 | . | 6.1 | . | . | . | 2.1
O=C(NCCc1ccccc1)C1CCCN1C(=O)Nc1ccc(F)cc1 (stereo not given) | . | . | . | 5.1 | . | .
CC(=O)Nc1nc2cc3c(cc2s1)OCO3 | 13 | . | . | . | . | .
CC1CC(C)CN(C(=O)CSc2nnc(-c3ccco3)o2)C1 (stereo not given) | . | . | . | 4.8 | . | .
O=C(OCC#CCSc1nnc(-c2c[nH]c3ccccc23)o1)c1ccc(F)cc1 | . | . | . | / | / | .
COc1ccc(-c2ccc3c(n2)CCCN3S(=O)(=O)c2ccc(C#N)cc2)cc1 | . | . | . | / | . | .
C=C1C(=O)[C@]23C[C@H]1CC[C@H]2[C@]1(C)[C@@H](O)CC[C@@](C)(C(=O)O)[C@H]1C[C@@H]3O | . | . | . | / | 4.3 | .
O=C(Nc1cccc(F)c1)Nc1nnc([C@@H]2C[C@H](O)[C@@H](CO)O2)s1 | . | . | . | / | . | .
COC(=O)[C@]12C[C@H](CC(=O)N3CCOCC3)C(=O)N(Cc3ccco3)C1=C[C@H](C(C)(C)C)O[C@@H]2C | . | . | . | / | . | .
Nc1ccc2oc3ccccc3c2c1 | . | 6.1 | . | . | . | .
SMILES | hgDAF12 agonist | hcDAF-12 act | NR1D1 modulator | DAX1 inh-1 | DAX1 inh-2 | ssDAF12 agonist
CCOC(=O)[C@@]12CCCC3=C1N(CCC3)C(=O)[C@H]2CC(=O)NCc1cccs1 | . | . | . | / | . | .
FC(F)(F)c1ccc(NCCc2ccccc2)nc1 | . | . | . | 5.1 | . | .
COc1ccc2c(c1)[C@@]1(NCCc3c1[nH]c1ccc(OC)cc31)C(=O)N2 | . | . | . | / | . | .
COc1cccc(NC(=O)Nc2ccccc2Br)c1 | 11 | . | . | . | . | .
Cc1cc(C(=O)N/N=C/c2cccc([N+](=O)[O-])c2)c(C)o1 | . | . | . | . | . | .
CCS(=O)(=O)N1Cc2ccccc2CC1C(=O)Nc1ccc(OC)c(OC)c1 (stereo not given) | . | . | . | . | . | .
Nc1nc(N)nc(COc2ccccc2)n1 | 11 | . | . | 4.7 | . | .
O=C(O)c1ccc(/C=N/Nc2nc3ccccc3[nH]2)cc1 | . | . | . | 8.9 | . | .
COC(=O)[C@]12C[C@H](CC(=O)N3CCSCC3)C(=O)N(Cc3ccc4c(c3)OCO4)C1=C[C@H](COCc1ccccc1)O[C@@H]2C | . | . | . | / | . | .
COc1ccc(C(=O)Nc2cccc(-c3ccc(N4CCOCC4)nn3)c2)cc1OC | . | . | . | . | . | .
COC(=O)[C@]12C[C@H](CC(=O)NCCC(C)C)C(=O)N(CCC3=CCCCC3)C1=C[C@H](C(C)C)O[C@@H]2C1CC1 | . | . | . | / | . | .
O=C(c1cnn2c(C(F)F)cc(-c3ccccc3)nc12)N1CCSCC1 | . | . | . | 4.6 | . | .
C[C@@H]1CN(c2ccc(N3CCN(C(=O)OC(C)(C)C)C[C@@H]3C)cc2C#N)C[C@H](C)O1 | . | . | . | / | . | .
FC(F)(F)c1nnc2ccc(NCc3cccnc3)nn12 | . | . | . | 7.9 | . | .
COc1ccc(C(=O)NNC(=O)CSc2nc(C(C)C)nc3ccccc23)cc1 | . | . | . | . | . | .
CSc1nsc(SCC(=O)NC2CCCCC2)n1 | . | 5.6 | . | . | . | .
COC(=O)C1CN(CCc2ccccc2)CCS(=O)(=O)N1Cc1ccccc1F (stereo not given) | . | . | . | / | . | .
Nc1[nH]c(=O)ncc1-c1ccc([N+](=O)[O-])cc1 | . | . | . | / | . | .
Nn1c(SCC(=O)NC2CCCC2)nnc1C(F)(F)F | . | . | . | 5.3 | . | .
CCOc1ccc(NC(=O)CN2C(=O)c3ccccc3C2=O)cc1 | . | . | . | . | . | .
O=C(COc1ccc2ccccc2c1Br)N1CCCC1 | . | . | . | . | 3.9 | .
COC(=O)C1CCN(C(=O)CCn2nnc(-c3cccs3)n2)CC1 | . | . | . | / | . | .
COc1cc(-c2nnc(-c3cc(-c4ccccc4)nc4ccccc34)o2)cc(OC)c1OC | . | . | . | . | . | 1.2
Cc1cc(C)c(S(=O)(=O)n2ccc3ccccc32)c(C)c1 | . | . | . | . | . | 1.7
O=C(Nc1ccc([N+](=O)[O-])cc1)c1ccccc1F | 11.6 | . | . | . | . | .
Cc1cc[n+](C2=C([O-])c3ccccc3C(=O)/C2=N\S(=O)(=O)c2cccs2)cc1C | . | . | . | 4.5 | . | .
CC(=O)OCC(=O)[C@@]1(O)[C@H](OC(C)=O)CC2C3CCC4=CC(=O)C=C[C@]4(C)[C@@]3(F)[C@@H](O)C[C@@]21C (stereo not given in full) | / | / | . | / | / | /

Screens deposited in PubChem by several laboratories.
